# Data as given in PubChem BioAssay (Tox21).
# Several values for one entry are separate records, joined by “and”; a condition that tells them apart may be missing. Equal values may be shown once. Some compounds were tested as several samples or in several runs, with calls that do not always agree. Activity calls are given as the source filed them. A call without a number means that no potency is given here. Unless noted, the call rests on the fitted dose curve; in most records, active means well fitted curve in the direction sought with a large enough effect in the repeat runs; inconclusive means weak or mixed curves; inactive means no such curve, though single readings can be large; an effect the other way counts as inactive or inconclusive.
# Columns and labels:
# [1] = qHTS assay to identify small molecule antagonists of the thyroid receptor (TR) signaling pathway - cell viability counter screen (AID 743064); further: nearly all actives have a fitted effect of over 50% in size; further: potency means the concentration at half of the fitted maximal effect
# Procedure, shortened: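 Counter screen for cytotoxicity: compound plus T3 (1 nM final) on GH3.TRE-Luc cells, 23.5 h at 37 °C, then fluorescence viability readout with CellTiter-Fluor.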
# [2] = qHTS assay to identify small molecule antagonists of the thyroid receptor (TR) signaling pathway (AID 743065); further: nearly all actives have a fitted effect of over 55% in size; further: potency means the concentration at half of the fitted maximal effect
# Procedure, shortened: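 GH3.TRE-Luc rat pituitary cells (two TREs driving luciferase) were dosed with compound, then stimulated with 1 nM T3 (final) for 23.5 h at 37 C. ONE-Glo luminescence was the read-out, with CellTiter-Fluor fluorescence as the cytotoxicity counter-screen.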
# [3] = qHTS assay to identify small molecule antagonists of the estrogen receptor alpha (ER-alpha) signaling pathway - cell viability counter screen (AID 743074; calls by dose curve;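 further: HEK293 cells carrying ER-alpha-UAS-bla reporter stimulated with 17beta-estradiol; nearly all actives have a fitted effect of over 45% in size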; further: potency means the concentration at half of the fitted maximal effect)
# [4] = qHTS assay to identify small molecule antagonists of the estrogen receptor alpha (ER-alpha) signaling pathway using the BG1 cell line - cell viability counter screen (AID 743081);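 further: compound given together with 17beta-estradiol as the ER stimulus; nearly all actives have a fitted effect of over 45% in size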; further: potency means the concentration at half of the fitted maximal effect
# [5] = qHTS assay to identify small molecule that activate the aryl hydrocarbon receptor (AhR) signaling pathway - cell viability counter screen (AID 743086); further: nearly all actives have a fitted effect of over 45% in size; further: potency means the concentration at half of the fitted maximal effect
# Procedure, shortened: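 HepG2-AhR-luc (HG2L7.5c1) cells, 4000/well, treated 24 h at 37 C with compound; viability measured as CellTiter-Fluor fluorescence after 30 min in the same wells as the luciferase read.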
# [6] = qHTS assay to identify small molecule antagonists of the peroxisome proliferator-activated receptor gamma (PPARg) signaling pathway - cell viability counter screen (AID 743194); further: nearly all actives have a fitted effect of over 55% in size
# Procedure, shortened: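 Cytotoxicity counter screen in PPARg-bla HEK293H cells, same wells as reporter assay. Compounds plus 50 nM rosiglitazone (final) for 17 h at 37 C, then viability read by CellTiter-Glo luminescence.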
# [7] = qHTS assay for small molecule agonists of the antioxidant response element (ARE) signaling pathway (AID 743202; active means well fitted activation curve with a large enough effect in the signal ratio in the repeat runs, not every such curve was filed as active; inconclusive means weak or mixed curves, or effect the other way; inactive means no such curve, though single readings can be large or run the other way; the % refers to the signal ratio; further: potency means the concentration at half of the fitted maximal effect)
# Procedure, shortened: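 HepG2 ARE-bla reporter line, 2,000 cells/well; 5 h preincubation 37 C/5% CO2; compound (DMSO) 16 h 37 C; B/G FRET substrate 2 h RT; fluorescence intensity.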
# [8] = qHTS assay for small molecule agonists of the antioxidant response element (ARE) signaling pathway - cell viability counter screen (AID 743203; calls by dose curve; further: nearly all actives have a fitted effect of over 55% in size; further: potency means the concentration at half of the fitted maximal effect)
# Procedure, shortened: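 Measured in the same wells as the beta-lactamase ARE reporter, this read-out is CellTiter-Glo luminescence from HepG2 ARE-bla cells given compounds for 16 hrs.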
# [9] = qHTS assay for small molecule activators of the heat shock response signaling pathway - cell viability counter screen (AID 743209); further: nearly all actives have a fitted effect of over 50% in size
# Procedure, shortened: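 Same-well multiplex: after 2.5 h room-temperature incubation with LiveBLAzer B/G substrate and fluorescence reading, CellTiter-Glo reagent was added to HSE-bla HeLa cells that had received compound for 5 h at 37 C; luminescence read after 30 min.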
# [10] = qHTS assay for small molecule activators of the heat shock response signaling pathway (AID 743210; active means well fitted activation curve with a large enough effect in the signal ratio in the repeat runs, with a control signal flat, not every such curve was filed as active; inconclusive means weak or mixed curves; the % refers to the signal ratio;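 further: HeLa cells with beta-lactamase reporter driven by heat shock elements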)
# Procedure, shortened: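 Beta-lactamase reporter read-out: FRET substrate fluorescence after 2.5 h at RT, following 5 h compound treatment at 37 C of HeLa cells carrying HSE-driven bla reporter; quantitative HTS format.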
# Aromatase (Homo sapiens) = Aromatase (Homo sapiens) (UniProt P11511); assay: qHTS assay to identify aromatase inhibitors (AID 743083); further: nearly all actives have a fitted effect of over 55% in size; further: potency means the concentration at half of the fitted maximal effect
# [11] = target: Estrogen receptor (Homo sapiens) (UniProt P03372); assay: qHTS assay to identify small molecule agonists of the estrogen receptor alpha (ER-alpha) signaling pathway (AID 743075; calls by dose curve;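 further: HEK293 GripTite cells with ER-alpha and UAS-driven beta-lactamase reporter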)
# [12] = qHTS assay to identify small molecule antagonists of the estrogen receptor alpha (ER-alpha) signaling pathway using the BG1 cell line (AID 743080; calls by dose curve;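 further: BG1 cells stimulated with 17beta-estradiol alongside compound; nearly all actives have a fitted effect of over 25% in size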; further: potency means the concentration at half of the fitted maximal effect)
# Procedure, shortened: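 Luminescence from a 4×ERE-luciferase reporter in BG1-Luc-4E2 cells served as read-out. Cells, pre-cultured 5 days in stripped-serum phenol-red-free medium, were exposed to compound with 17beta-estradiol co-stimulation for 21.5 h at 37 C.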
# [13] = target: Aryl hydrocarbon receptor (Homo sapiens) (UniProt P35869); assay: qHTS assay to identify small molecule that activate the aryl hydrocarbon receptor (AhR) signaling pathway (AID 743085); further: nearly all actives have a fitted effect of over 15% in size; further: potency means the concentration at half of the fitted maximal effect;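 on activation: HG2L7.5c1 human HepG2 liver cells with stably integrated DRE-driven firefly reporter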
# Procedure, shortened: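 Measured in HG2L7.5c1 cells: CellTiter-Fluor signal (30 min incubation, 37C) for viability, then luciferase luminescence (30 min, room temperature). Compound contact time was 24 h at 37C, following a 5 h pre-incubation.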
# [14] = target: Peroxisome proliferator-activated receptor gamma (Homo sapiens) (UniProt P37231); assay: qHTS assay to identify small molecule antagonists of the peroxisome proliferator-activated receptor gamma (PPARg) signaling pathway (AID 743191; calls by dose curve; further: nearly all actives have a fitted effect of over 30% in size; further: potency means the concentration at half of the fitted maximal effect)
# Procedure, shortened: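 GeneBLAzer PPARg UAS-bla HEK293H cells, 5 h post-plating, exposed to compounds 17 h at 37C. LiveBLAzer B/G FRET substrate added for 1 h at room temperature; beta-lactamase reporter read by fluorescence intensity.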
# [15] = system: thyroid hormone receptor (rat, GH3 cells); assay: qHTS assay to identify small molecule agonists of the thyroid receptor (TR) signaling pathway (AID 743066; calls by dose curve)
# [16] = target: Estrogen receptor (Homo sapiens) (UniProt P03372); assay: qHTS assay to identify small molecule agonists of the estrogen receptor alpha (ER-alpha) signaling pathway using the BG1 cell line (AID 743079); conditions: BG1Luc4E2 cells, ERE-luciferase agonist, 22 h; activation: at 70.3 µM (top of the series); further: nearly all actives have a fitted effect of over 20% in size; further: potency means the concentration at half of the fitted maximal effect
# [17] = qHTS assay to identify aromatase inhibitors - cell viability counter screen (AID 743084); further: potency means the concentration at half of the fitted maximal effect
# [18] = target: Peroxisome proliferator-activated receptor gamma (Homo sapiens) (UniProt P37231); assay: qHTS assay to identify small molecule agonists of the peroxisome proliferator-activated receptor gamma (PPARg) signaling pathway (AID 743094; active means well fitted activation curve with a large enough effect in the signal ratio in the repeat runs, not every such curve was filed as active; inconclusive means weak or mixed curves, or effect the other way; inactive means no such curve, though single readings can be large or run the other way; the % refers to the signal ratio)
# Procedure, shortened: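 Cell-based bla reporter, HEK293H background, PPARg-driven UAS. Pre-incubation 5 h, 37C, 5% CO2. Compound 17 h, 37C. Substrate 1 h RT; fluorescence.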
# [19] = target: Estrogen receptor (Homo sapiens) (UniProt P03372); assay: qHTS assay to identify small molecule antagonists of the estrogen receptor alpha (ER-alpha) signaling pathway (AID 743069; active means well fitted curve in the direction sought with a large enough effect in the signal ratio in the repeat runs, not every such curve was filed as active; inconclusive means weak or mixed curves, or effect the other way; inactive means no such curve, though single readings can be large or run the other way; the % refers to the signal ratio; further: potency means the concentration at half of the fitted maximal effect)
# Procedure, shortened: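 Beta-lactamase FRET fluorescence is read after 2 hr at room temperature with LiveBLAzer B/G substrate. Before that, ER-alpha-bla HEK293 cells sit 4 hr after plating, then receive compound plus 17beta-estradiol and incubate 18 hr at 37C.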
# Aryl hydrocarbon receptor (Homo sapiens), sequence (P35869 whole entry, looked up): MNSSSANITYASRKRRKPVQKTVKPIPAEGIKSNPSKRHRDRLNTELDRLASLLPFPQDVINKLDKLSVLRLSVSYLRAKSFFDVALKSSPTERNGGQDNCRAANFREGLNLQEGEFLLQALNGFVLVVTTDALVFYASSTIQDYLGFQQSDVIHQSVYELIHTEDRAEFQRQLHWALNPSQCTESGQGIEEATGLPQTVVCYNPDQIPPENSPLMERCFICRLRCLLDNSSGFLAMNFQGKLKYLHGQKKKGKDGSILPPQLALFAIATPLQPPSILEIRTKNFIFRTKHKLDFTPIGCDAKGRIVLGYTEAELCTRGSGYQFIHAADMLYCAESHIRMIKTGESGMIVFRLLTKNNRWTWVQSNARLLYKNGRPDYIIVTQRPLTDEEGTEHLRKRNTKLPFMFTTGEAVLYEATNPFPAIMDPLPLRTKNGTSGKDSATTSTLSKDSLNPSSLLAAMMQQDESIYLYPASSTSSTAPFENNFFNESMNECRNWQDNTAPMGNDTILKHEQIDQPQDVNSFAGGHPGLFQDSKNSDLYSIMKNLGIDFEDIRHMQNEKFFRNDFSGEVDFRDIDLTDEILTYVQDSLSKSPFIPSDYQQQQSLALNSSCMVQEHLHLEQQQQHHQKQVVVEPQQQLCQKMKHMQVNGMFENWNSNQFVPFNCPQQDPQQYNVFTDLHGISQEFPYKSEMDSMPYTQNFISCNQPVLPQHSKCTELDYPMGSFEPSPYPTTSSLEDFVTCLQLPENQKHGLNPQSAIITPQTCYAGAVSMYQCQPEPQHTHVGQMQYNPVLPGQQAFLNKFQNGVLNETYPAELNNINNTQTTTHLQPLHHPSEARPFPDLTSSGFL
# Estrogen receptor (Homo sapiens), sequence (P03372 whole entry, looked up): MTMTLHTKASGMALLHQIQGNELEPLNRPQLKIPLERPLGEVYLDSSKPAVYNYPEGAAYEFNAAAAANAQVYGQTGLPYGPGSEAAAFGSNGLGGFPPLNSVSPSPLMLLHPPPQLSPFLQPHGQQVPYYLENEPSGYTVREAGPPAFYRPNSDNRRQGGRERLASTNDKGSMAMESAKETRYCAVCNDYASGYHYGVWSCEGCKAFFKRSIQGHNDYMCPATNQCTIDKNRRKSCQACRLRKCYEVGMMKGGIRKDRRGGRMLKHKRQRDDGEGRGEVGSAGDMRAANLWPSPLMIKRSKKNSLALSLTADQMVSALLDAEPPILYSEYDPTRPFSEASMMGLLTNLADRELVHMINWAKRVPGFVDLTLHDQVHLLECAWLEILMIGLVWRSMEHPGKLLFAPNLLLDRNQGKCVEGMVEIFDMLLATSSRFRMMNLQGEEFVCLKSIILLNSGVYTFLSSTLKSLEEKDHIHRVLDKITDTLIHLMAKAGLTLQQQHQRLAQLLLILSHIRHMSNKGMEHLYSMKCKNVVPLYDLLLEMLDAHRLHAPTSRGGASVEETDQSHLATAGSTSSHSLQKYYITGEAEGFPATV
# Peroxisome proliferator-activated receptor gamma (Homo sapiens), sequence (P37231 whole entry, looked up): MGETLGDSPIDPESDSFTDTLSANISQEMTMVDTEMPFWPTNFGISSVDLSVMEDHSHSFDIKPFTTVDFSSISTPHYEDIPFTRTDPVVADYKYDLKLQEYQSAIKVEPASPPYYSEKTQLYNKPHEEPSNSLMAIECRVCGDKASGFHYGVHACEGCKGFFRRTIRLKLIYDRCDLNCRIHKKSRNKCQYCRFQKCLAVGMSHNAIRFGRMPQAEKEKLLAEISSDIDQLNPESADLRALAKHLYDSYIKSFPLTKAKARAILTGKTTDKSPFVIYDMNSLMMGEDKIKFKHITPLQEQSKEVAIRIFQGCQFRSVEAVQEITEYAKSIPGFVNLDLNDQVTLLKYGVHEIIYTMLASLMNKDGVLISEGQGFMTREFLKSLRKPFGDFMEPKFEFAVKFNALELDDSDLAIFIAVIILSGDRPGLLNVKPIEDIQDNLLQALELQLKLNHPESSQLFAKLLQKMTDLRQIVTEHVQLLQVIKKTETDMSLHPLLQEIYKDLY
# Aromatase (Homo sapiens), sequence (P11511 whole entry, looked up): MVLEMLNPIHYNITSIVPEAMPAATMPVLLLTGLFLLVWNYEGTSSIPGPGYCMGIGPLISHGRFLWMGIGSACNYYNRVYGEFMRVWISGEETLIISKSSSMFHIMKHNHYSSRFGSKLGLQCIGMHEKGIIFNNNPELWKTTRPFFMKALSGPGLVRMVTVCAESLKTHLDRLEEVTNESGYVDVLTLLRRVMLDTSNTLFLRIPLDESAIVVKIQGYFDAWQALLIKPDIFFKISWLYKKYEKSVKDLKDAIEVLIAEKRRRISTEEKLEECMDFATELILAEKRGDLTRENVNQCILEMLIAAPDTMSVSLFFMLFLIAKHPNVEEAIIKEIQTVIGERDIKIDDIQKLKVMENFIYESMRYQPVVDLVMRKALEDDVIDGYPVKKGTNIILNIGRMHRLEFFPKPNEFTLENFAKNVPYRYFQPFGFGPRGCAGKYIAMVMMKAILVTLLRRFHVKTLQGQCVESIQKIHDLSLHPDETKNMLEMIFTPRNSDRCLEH
Compound,Potency [1],Potency [2],Potency [3],Potency [4],Potency [5],Potency [6],Potency [7],Potency [8],Potency [9],Potency [10],Potency (Aromatase (Homo sapiens)),Potency [11],Potency [12],Potency [13],Potency [14],outcome [15],Potency [16],Potency [17],Potency [18],Potency [19]
C=CC(C)(C)CC(=O)OC,inactive,inactive,inactive,inactive,inactive,inactive,inactive,inactive,inactive,inactive,–,–,–,–,–,–,–,–,–,–
CO[C@@]12[C@H](COC(N)=O)C3=C(C(=O)C(C)=C(N)C3=O)N1C[C@@H]1N[C@@H]12,2.37 µM (active),1.33 µM (active),–,–,29.8 µM (active),–,–,16.8 µM (active),–,inactive,29.8 µM (active),–,–,–,–,–,–,–,–,–
CC1=C(/C=C/C(C)=C\C=C\C(C)=C\C(=O)O)C(C)(C)CCC1,inactive,inactive,inactive,inactive,inactive,inactive,–,–,inactive,inactive,inactive,inactive,243 nM (active),inactive,inactive,–,–,–,–,–
CC[C@H](NC(=O)c1cc(F)ccc1NS(=O)(=O)c1cccc2cccnc12)c1ccccc1,inactive,–,inactive,inactive,inactive,inactive,–,inactive,inactive,inactive,inactive,inactive,–,inactive,–,inactive,inactive,inactive,–,–
CCc1cccc(N(C)C(N)=Nc2cccc3ccccc23)c1,18.8 µM (active),21.1 µM (active),–,–,–,inactive,–,inactive,inactive,inactive,inactive,–,–,inactive,–,inactive,–,inactive,–,–
COc1cc2c(cc1OC)-c1cc(=Nc3c(C)cc(C)cc3C)n(C)c(=O)n1CC2,21.1 µM (active),18.8 µM (active),–,–,29.8 µM (active),–,–,–,–,–,26.6 µM (active),inactive,–,1.33 µM (active),13.3 µM (active),–,–,26.6 µM (active),–,–
CCCCC1C(=O)N(c2ccccc2)N(c2ccc(O)cc2)C1=O (stereo not given),3.59 µM (active),3.2 µM (active),inactive,inactive,inactive,inactive,29.8 µM (active),inactive,–,–,inactive,–,–,inactive,–,–,–,–,–,–
Cc1c(C(=O)NN2CCCCC2)nn(-c2ccc(Cl)cc2Cl)c1-c1ccc(Cl)cc1,16.8 µM (active),11.9 µM (active),–,inactive,inactive,–,–,–,–,–,inactive,inactive,inactive,–,–,–,inactive,inactive,–,–
CCc1nn(CCCN2CCN(c3cccc(Cl)c3)CC2)c(=O)n1CCOc1ccccc1,10.6 µM (active) and 26.6 µM (active),11.9 µM (active) and 26.6 µM (active),23.9 µM (active),29.8 µM (active) and inactive,23.7 µM (active),–,–,–,inactive,inactive,29.8 µM (active) and 33.5 µM (active),inactive,7.5 µM (active) and 26.6 µM (active),–,–,–,–,29.8 µM (active),inactive,–
O=C(CCCN1CCN(c2ccc(F)cc2)CC1)NC1c2ccccc2CSc2ccccc21 (stereo not given),10.6 µM (active),10.6 µM (active),inactive,–,–,–,–,–,–,inactive,–,inactive,inactive,–,–,–,inactive,–,–,21.3 µM [inconclusive] (active)
CNCCCC1c2ccccc2C=Cc2ccccc21,4.52 µM (active),11.4 µM (active),inactive,inactive,inactive,inactive,–,inactive,inactive,inactive,inactive,inactive,inactive,inactive,–,–,inactive,inactive,–,inactive
O=c1[nH]c2ccc(S(=O)CCN3CCC(Cc4ccc(F)cc4)CC3)cc2o1 (stereo not given),inactive,–,inactive,–,inactive,inactive,–,inactive,inactive,inactive,inactive,inactive,–,–,–,inactive,12.2 µM (active),inactive,–,inactive
CCCOc1ccc(S(=O)(=O)N2CCN(CC)CC2)cc1-c1nc2c(CC)n(Cc3ccccn3)nc2c(=O)[nH]1,inactive,–,inactive,inactive,–,–,–,inactive,inactive,inactive,inactive,inactive,inactive,inactive,–,inactive,inactive,inactive,–,inactive
Cc1cc2nc3ccc(=[N+](C)C)cc-3sc2cc1N,26.6 µM (active),21.1 µM (active),inactive,inactive,9.44 µM (active),–,2.11 µM (active),11.9 µM (active),inactive,–,5.31 µM (active),inactive,–,–,–,–,–,26.6 µM (active),inactive,–
COc1cc2ncnc(Nc3ccc(F)c(Cl)c3)c2cc1OCCCN1CCOCC1,10.6 µM (active),10.6 µM (active),inactive,–,inactive,inactive,–,–,inactive,inactive,inactive,inactive,–,15 µM (active),–,–,–,–,inactive,16.9 µM [inhibitor] (active)
Cc1nc2ccccn2c(=O)c1CCN1CCC(C(=O)c2ccc(F)cc2)CC1,inactive,–,inactive,inactive,inactive,inactive,–,inactive,–,inactive,inactive,inactive,–,inactive,inactive,inactive,inactive,inactive,inactive,inactive
O=C(N[C@@H](c1ccccc1)[C@@H]1CCCCN1)c1cccc(C(F)(F)F)c1Cl,24.3 µM (active),27.3 µM (active),inactive,–,24.3 µM (active),–,–,21.7 µM (active),inactive,inactive,38.6 µM (active),inactive,–,–,–,–,–,–,–,–
NC(=O)N(O)[C@@H]1C=C[C@H](Oc2cccc(Oc3ccc(F)cc3)c2)C1,inactive,68.6 µM (active),inactive,inactive,–,inactive,17.2 µM (active),inactive,inactive,inactive,–,inactive,77000 nM (active),inactive,–,–,13.7 µM (active),inactive,inactive,inactive
CC(=O)[C@H]1CC[C@H]2[C@@H]3C=CC4=CC(=O)CC[C@@]4(C)[C@@H]3CC[C@]12C,inactive,–,inactive,inactive,inactive,inactive,13.3 µM (active),inactive,inactive,inactive,inactive,inactive,inactive,inactive,–,inactive,inactive,inactive,inactive,–
